Measurements as given in the supplement of paper PMC10849652.
Of roughly 7,900 targets only a part is listed; those with a hit were picked by preference. About 0.6% of all pairs of compound and target were hits.

Compound: COc1cc2ncnc(Nc3ccc(F)c(Cl)c3)c2cc1OCCCN1CCOCC1 [gefitinib]
Test: log2 fold change, soluble protein after heating vs DMSO (PISA); higher = thermal stabilisation; K562 cells, 10 uM, 30 min; active = over 0.2 and 3.5 SD of the protein, either way, in both replicates (recomputed)
Method in brief: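 K562 cells at 2×10^6 cells/mL were treated for 30 min with 10 μM compound, and aliquots were heated for 3 min over 48°C-58°C before pooling. Extraction used PBS with 0.5% NP-40 at 4°C, and soluble protein was the supernatant after 21,000xg for 90 min, measured by TMTpro 16plex LC-MS/MS with channel sums equalised. Thermal stability values, relative to control samples and from duplicates, are log2 fold changes.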

Sequence of UniProt P15559 (P15559 whole entry, looked up): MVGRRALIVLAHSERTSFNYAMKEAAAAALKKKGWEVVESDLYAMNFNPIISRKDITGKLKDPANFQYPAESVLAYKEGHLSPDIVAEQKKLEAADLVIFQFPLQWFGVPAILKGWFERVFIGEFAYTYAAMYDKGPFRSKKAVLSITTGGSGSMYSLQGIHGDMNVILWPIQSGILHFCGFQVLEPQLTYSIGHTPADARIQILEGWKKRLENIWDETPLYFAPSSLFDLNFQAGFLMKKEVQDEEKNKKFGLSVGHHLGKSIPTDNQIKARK
Sequence of UniProt Q16621 (Q16621 whole entry, looked up): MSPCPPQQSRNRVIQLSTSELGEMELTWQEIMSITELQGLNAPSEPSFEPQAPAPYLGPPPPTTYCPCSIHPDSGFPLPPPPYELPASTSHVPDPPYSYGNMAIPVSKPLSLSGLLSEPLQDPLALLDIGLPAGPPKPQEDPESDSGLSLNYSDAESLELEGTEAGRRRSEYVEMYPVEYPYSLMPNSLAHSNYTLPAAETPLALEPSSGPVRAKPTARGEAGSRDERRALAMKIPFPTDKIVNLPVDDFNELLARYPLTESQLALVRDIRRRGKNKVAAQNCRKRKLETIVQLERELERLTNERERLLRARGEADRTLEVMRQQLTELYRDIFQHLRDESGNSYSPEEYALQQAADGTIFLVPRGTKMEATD
Sequence of UniProt P56556 (P56556 whole entry, looked up): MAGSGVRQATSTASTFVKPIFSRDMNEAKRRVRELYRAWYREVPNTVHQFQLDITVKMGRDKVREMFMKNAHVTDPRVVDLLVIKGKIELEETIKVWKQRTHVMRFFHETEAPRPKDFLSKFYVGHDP
Sequence of UniProt Q9BUB5 (Q9BUB5 whole entry, looked up): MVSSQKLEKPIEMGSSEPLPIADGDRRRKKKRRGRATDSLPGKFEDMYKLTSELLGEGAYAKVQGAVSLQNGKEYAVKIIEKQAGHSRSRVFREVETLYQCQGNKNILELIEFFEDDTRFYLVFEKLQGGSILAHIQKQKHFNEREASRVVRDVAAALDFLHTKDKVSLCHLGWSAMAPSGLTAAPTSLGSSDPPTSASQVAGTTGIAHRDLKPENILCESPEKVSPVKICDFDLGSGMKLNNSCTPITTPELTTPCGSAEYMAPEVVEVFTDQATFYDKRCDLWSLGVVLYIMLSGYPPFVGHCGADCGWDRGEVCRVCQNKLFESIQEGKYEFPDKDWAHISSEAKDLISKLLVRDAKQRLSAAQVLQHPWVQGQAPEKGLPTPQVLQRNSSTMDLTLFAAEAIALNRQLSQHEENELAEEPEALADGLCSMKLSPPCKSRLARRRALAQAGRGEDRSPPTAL
Sequence of UniProt Q969V5 (Q969V5 whole entry, looked up): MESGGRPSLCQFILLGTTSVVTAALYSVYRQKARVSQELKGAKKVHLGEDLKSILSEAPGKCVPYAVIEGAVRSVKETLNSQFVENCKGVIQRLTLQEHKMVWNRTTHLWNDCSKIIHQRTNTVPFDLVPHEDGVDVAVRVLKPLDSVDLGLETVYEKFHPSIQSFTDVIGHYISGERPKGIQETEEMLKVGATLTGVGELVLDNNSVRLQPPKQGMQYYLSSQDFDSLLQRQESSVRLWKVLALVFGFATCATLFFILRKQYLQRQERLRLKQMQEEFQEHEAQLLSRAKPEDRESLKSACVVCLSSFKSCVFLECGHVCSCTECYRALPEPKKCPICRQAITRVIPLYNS
Sequence of UniProt P17568 (P17568 whole entry, looked up): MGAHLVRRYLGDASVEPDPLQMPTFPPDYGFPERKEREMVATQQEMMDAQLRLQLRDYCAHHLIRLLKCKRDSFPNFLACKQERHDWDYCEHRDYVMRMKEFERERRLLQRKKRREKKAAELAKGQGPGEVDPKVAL
Sequence of UniProt O95169 (O95169 whole entry, looked up): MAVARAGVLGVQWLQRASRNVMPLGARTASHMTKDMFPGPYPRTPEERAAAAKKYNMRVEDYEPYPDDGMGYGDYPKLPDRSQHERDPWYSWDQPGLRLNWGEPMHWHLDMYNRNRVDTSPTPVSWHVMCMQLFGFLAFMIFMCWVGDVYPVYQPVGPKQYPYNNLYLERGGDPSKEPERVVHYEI
Sequence of UniProt O00567 (O00567 whole entry, looked up): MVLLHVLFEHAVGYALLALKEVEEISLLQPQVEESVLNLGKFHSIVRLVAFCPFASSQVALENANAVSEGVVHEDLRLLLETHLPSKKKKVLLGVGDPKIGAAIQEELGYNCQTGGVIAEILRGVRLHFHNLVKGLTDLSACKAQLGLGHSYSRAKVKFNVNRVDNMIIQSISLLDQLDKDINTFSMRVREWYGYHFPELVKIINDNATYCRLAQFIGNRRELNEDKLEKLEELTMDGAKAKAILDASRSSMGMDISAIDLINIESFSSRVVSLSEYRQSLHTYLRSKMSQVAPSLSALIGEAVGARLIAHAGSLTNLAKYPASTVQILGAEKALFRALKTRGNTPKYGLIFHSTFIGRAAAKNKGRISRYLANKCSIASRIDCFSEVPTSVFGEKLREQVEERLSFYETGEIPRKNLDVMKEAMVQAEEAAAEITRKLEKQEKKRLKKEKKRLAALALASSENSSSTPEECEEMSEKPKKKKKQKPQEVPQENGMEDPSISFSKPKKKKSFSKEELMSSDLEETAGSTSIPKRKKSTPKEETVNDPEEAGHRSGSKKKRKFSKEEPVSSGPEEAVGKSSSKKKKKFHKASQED
Sequence of UniProt Q96I59 (Q96I59 whole entry, looked up): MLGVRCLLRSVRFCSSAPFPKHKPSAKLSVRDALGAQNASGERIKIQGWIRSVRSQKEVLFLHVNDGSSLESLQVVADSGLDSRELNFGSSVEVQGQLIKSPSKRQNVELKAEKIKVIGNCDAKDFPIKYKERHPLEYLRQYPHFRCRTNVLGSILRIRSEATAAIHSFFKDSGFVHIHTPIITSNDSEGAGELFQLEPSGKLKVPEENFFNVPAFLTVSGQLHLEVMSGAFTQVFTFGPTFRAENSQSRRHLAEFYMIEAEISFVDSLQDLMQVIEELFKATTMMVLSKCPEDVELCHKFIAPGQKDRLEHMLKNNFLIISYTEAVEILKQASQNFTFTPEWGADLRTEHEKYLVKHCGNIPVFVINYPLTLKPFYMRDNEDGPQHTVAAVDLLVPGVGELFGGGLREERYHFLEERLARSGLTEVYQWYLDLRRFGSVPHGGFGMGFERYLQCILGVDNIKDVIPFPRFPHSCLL
Sequence of UniProt Q8WV92 (Q8WV92 whole entry, looked up): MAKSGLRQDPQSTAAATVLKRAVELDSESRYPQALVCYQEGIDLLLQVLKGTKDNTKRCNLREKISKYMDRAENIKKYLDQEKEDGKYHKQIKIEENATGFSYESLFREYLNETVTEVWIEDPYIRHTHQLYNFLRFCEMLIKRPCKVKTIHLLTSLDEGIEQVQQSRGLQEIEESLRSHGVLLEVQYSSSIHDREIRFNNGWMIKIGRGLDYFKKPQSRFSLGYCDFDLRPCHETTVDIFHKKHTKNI
Sequence of UniProt Q9H3P2 (Q9H3P2 whole entry, looked up): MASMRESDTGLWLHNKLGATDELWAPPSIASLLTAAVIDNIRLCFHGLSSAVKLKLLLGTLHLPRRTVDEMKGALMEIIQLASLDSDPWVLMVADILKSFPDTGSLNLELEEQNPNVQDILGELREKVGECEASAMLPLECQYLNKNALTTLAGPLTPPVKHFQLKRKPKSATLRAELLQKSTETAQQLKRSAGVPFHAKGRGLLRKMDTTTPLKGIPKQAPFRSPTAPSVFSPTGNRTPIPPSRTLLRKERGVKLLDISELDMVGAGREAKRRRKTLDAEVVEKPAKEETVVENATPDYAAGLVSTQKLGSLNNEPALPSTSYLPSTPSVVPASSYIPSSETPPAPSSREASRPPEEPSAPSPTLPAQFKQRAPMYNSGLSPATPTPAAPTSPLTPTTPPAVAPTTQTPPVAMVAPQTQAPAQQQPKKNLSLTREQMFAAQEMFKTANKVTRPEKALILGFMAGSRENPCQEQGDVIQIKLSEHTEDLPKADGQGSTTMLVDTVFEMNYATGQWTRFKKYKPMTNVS
Sequence of UniProt Q08J23 (Q08J23 whole entry, looked up): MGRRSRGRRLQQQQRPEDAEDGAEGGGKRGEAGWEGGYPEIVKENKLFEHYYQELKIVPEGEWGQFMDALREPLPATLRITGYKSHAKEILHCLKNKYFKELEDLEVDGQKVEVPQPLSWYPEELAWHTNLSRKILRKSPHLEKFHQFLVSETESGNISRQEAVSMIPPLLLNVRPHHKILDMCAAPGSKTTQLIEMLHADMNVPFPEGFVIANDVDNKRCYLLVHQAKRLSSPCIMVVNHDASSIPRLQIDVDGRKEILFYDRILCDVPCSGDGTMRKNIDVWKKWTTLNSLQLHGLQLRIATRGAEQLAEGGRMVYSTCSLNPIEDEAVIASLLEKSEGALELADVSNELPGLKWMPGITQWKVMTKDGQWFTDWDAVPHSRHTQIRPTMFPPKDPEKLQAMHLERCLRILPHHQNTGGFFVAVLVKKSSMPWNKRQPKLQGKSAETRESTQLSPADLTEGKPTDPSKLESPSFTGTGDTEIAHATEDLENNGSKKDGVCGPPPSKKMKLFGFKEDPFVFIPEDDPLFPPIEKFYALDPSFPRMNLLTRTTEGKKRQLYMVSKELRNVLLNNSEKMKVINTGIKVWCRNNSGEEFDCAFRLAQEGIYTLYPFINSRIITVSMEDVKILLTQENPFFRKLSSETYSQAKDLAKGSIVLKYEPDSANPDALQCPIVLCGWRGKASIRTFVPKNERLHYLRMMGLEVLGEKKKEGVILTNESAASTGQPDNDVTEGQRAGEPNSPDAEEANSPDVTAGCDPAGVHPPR
Sequence of UniProt Q9HAN9 (Q9HAN9 whole entry, looked up): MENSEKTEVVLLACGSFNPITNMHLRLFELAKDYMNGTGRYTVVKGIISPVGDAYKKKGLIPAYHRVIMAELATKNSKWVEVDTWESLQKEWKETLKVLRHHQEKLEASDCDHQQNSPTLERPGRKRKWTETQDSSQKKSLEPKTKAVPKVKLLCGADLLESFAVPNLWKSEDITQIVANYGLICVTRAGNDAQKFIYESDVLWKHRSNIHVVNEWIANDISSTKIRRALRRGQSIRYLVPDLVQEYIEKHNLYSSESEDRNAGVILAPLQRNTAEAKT

log2 fold change, active:
MKNK1 (UniProt Q9BUB5) 0.525

log2 fold change, inactive:
NDUFB8 (UniProt O95169) -0.023
MRPS12 (UniProt O15235) -0.078
NELFA (UniProt Q9H3P2) 0.36
MRPS2 (UniProt Q9Y399) -0.036
MRPS16 (UniProt Q9Y3D3) -0.045
NOP56 (UniProt O00567) -0.046
MITD1 (UniProt Q8WV92) -0.018
NDUFS7 (UniProt O75251) -0.029
NARS2 (UniProt Q96I59) -0.039
NDUFA6 (UniProt P56556) -0.004
NDUFA9 (UniProt Q16795) -0.055
NMNAT1 (UniProt Q9HAN9) -0.022
NQO1 (UniProt P15559) -0.006
OTULIN (UniProt Q96BN8) 0
NDUFB7 (UniProt P17568) 0
MUL1 (UniProt Q969V5) 0.017
MSTO1 (UniProt Q9BUK6) -0.018
NSUN2 (UniProt Q08J23) 0.015
MKRN2 (UniProt Q9H000) -0.099
NFE2 (UniProt Q16621) -0.008
MRPS9 (UniProt P82933) 0.084
NCAPH (UniProt Q15003) 0
NGLY1 (UniProt Q96IV0) 0.076
